Experimental data from the supplement of paper PMC11732987, “Enantioselective OTUD7B fragment discovery through chemoproteomics screening and high-throughput optimisation” (Communications Chemistry, 2025).

How the values were obtained:
Experiment in all cases: log2 ratio of Biotin-Ahx-Ub-VS probe labelling (fragment/DMSO); higher = less target engagement (more negative = stronger competition), active = hit call of the paper (q ≤ 0.05, log2 ratio ≤ -1)
Conditions in all cases: compound concentration: 200 uM; treatment time: 3 h
USP34 = USP34 (UniProt Q70CQ2)
Sequence of USP34 (Q70CQ2 whole entry, the tested form may be a part): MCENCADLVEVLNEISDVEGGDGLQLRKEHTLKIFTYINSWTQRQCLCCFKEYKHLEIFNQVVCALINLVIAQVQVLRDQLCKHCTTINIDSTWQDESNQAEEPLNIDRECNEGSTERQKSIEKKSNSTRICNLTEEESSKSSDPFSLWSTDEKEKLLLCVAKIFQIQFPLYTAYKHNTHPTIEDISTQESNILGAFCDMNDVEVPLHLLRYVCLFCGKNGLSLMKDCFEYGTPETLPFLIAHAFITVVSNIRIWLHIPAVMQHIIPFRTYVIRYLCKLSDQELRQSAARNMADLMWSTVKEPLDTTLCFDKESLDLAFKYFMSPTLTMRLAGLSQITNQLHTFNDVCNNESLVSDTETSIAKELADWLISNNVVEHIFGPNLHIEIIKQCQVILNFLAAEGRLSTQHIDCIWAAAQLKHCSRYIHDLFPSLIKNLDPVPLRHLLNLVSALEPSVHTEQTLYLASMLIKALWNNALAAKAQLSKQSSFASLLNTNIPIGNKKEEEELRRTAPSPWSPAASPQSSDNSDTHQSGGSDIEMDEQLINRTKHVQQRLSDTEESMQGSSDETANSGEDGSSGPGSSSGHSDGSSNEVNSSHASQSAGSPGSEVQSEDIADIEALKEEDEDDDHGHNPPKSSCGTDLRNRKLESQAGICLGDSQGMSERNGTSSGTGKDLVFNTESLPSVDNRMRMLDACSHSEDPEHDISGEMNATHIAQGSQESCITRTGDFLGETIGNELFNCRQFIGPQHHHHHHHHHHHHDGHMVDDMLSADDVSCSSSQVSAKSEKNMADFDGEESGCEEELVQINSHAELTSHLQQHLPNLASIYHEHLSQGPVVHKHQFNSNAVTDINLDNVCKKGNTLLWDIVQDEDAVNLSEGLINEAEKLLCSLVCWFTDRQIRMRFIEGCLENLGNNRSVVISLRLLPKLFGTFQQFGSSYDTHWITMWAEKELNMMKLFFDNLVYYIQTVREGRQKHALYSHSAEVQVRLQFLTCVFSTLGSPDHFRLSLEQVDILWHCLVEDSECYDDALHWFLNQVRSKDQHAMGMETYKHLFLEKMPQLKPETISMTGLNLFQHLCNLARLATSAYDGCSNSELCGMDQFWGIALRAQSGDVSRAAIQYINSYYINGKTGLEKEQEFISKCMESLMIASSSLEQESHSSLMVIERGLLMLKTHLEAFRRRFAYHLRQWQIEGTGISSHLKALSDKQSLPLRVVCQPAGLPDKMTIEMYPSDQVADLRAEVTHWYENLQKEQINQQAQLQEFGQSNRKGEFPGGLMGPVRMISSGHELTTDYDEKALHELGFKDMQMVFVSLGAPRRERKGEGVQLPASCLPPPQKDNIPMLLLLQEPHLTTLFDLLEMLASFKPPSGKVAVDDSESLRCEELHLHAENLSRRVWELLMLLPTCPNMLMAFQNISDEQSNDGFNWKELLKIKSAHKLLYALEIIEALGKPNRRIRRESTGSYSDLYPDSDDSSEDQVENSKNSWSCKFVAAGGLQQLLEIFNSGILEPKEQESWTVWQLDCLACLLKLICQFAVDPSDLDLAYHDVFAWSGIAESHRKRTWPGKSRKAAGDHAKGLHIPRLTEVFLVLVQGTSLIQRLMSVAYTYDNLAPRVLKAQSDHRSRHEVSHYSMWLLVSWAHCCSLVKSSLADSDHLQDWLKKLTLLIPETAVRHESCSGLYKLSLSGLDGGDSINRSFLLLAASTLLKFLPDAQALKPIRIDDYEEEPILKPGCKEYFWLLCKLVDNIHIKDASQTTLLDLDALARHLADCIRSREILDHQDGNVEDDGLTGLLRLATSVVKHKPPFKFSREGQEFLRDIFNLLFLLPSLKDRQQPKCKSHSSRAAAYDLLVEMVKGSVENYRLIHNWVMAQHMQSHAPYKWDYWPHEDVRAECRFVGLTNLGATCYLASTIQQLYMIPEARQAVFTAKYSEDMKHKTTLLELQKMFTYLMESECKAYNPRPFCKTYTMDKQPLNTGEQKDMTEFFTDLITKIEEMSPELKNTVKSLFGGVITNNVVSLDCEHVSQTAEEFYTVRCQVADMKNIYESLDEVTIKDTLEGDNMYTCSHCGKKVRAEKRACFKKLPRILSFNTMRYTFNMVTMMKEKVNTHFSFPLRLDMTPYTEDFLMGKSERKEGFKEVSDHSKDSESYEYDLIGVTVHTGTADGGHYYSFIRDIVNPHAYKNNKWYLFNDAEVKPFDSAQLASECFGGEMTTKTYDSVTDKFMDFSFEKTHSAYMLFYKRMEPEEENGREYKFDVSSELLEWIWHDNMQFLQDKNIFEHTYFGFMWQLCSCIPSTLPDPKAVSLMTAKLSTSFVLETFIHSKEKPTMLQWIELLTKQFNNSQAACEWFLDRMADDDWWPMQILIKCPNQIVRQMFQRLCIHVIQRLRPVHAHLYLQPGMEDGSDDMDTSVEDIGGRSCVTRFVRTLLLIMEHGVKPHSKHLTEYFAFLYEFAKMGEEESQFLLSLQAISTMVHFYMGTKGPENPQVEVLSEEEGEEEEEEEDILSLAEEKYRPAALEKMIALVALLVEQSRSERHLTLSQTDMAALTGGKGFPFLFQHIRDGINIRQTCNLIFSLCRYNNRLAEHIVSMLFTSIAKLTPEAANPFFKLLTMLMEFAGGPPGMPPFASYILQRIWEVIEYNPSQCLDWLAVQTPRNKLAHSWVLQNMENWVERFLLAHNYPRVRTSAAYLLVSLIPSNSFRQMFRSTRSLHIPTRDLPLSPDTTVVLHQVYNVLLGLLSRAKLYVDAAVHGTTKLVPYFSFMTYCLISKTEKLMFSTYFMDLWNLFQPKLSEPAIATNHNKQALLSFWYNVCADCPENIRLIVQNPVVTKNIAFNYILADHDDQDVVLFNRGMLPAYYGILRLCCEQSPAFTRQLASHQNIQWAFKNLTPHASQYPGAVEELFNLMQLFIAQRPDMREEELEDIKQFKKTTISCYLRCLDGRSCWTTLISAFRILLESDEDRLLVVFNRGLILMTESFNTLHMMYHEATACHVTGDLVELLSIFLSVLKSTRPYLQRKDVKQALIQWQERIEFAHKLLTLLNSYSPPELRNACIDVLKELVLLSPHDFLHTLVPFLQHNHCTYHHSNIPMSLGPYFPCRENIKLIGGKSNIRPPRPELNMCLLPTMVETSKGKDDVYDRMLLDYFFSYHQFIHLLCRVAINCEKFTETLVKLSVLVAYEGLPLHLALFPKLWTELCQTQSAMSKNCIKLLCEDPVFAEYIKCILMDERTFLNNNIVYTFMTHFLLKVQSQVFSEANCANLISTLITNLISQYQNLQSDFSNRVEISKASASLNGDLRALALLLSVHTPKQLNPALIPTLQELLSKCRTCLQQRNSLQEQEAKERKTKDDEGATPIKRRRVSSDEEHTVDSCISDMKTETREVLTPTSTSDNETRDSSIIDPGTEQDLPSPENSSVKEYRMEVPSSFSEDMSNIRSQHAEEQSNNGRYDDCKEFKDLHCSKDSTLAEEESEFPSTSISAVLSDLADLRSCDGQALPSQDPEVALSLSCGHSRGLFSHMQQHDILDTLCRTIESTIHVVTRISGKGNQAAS
Procedure, shortened: (§1)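 The table lists average log2 ratios of fragment over vehicle, from an unpaired t-test on global-median-normalised Spectronaut label-free quantities. Proteins with ≥2 unique peptides were used. Samples were HEK293T lysate (495 µg) treated in triplicate with fragment at 200 µM or vehicle for 3 h, then with Biotin-Ahx-Ub-VS (0.5 µM final) for 1 h, with labelled DUBs NeutrAvidin-enriched and run by diaPASEF LC-MS/MS.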

USP36 = target: T1, USP36 (UniProt Q9P275)
T1 sequence (whole entry): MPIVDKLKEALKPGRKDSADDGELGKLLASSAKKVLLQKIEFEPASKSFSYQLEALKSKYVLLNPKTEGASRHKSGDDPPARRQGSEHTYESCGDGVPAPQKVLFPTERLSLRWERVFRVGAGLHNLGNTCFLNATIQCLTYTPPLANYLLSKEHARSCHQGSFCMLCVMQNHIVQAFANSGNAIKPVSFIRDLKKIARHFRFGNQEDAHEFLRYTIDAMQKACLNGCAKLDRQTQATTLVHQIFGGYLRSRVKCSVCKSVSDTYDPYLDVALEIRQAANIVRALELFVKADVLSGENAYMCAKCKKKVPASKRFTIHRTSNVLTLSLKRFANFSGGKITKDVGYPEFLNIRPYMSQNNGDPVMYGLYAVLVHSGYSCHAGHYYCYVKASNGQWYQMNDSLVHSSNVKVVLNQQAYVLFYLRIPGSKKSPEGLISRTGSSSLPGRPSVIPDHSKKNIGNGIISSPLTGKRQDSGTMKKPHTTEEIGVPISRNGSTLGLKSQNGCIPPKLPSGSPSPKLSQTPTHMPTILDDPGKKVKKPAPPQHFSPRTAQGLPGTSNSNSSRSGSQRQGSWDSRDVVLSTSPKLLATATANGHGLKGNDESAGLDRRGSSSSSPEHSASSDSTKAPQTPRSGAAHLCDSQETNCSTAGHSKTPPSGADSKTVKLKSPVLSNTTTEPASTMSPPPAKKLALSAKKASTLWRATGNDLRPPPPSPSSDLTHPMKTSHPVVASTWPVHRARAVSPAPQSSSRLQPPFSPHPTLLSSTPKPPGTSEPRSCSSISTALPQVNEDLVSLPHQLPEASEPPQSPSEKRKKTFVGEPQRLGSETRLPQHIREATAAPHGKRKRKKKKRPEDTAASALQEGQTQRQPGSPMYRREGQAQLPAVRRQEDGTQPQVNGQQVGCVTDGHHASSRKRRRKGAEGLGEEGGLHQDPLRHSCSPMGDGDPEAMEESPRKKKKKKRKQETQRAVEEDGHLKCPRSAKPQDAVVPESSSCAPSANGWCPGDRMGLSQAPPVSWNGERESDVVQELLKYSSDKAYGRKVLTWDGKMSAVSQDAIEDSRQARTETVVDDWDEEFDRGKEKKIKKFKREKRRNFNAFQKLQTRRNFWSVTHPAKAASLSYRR
Procedure, shortened: as §1

USP38 = target: T2, USP38 (UniProt Q8NB14)
T2 sequence (whole entry): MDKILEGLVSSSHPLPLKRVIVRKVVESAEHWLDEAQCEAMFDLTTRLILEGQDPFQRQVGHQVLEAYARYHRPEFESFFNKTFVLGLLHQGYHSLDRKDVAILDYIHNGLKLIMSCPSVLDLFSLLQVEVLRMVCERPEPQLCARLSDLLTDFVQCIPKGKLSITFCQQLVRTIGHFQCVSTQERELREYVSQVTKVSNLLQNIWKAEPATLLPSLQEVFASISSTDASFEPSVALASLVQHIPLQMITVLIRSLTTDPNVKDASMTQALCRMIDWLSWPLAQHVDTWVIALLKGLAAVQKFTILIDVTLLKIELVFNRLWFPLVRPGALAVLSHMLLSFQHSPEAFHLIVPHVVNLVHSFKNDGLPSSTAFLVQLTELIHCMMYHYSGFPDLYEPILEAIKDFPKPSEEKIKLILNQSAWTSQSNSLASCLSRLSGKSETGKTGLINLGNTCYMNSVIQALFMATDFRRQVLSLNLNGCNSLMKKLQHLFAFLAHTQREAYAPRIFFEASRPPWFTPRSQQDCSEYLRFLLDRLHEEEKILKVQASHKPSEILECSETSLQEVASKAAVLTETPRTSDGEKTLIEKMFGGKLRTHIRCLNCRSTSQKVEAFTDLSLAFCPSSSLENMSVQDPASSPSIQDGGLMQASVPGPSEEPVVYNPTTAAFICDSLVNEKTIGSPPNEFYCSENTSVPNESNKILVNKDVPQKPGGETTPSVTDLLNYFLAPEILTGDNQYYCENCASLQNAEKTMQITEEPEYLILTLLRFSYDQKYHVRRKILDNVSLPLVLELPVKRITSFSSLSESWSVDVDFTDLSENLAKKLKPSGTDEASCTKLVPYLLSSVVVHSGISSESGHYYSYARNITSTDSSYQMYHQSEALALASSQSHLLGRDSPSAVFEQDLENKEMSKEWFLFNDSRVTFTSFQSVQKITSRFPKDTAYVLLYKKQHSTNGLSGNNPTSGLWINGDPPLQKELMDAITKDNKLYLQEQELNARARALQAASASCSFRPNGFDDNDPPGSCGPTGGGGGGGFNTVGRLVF
Procedure, shortened: as §1

USP39 = target: T3, USP39 (UniProt Q53GS9)
T3 sequence (whole entry): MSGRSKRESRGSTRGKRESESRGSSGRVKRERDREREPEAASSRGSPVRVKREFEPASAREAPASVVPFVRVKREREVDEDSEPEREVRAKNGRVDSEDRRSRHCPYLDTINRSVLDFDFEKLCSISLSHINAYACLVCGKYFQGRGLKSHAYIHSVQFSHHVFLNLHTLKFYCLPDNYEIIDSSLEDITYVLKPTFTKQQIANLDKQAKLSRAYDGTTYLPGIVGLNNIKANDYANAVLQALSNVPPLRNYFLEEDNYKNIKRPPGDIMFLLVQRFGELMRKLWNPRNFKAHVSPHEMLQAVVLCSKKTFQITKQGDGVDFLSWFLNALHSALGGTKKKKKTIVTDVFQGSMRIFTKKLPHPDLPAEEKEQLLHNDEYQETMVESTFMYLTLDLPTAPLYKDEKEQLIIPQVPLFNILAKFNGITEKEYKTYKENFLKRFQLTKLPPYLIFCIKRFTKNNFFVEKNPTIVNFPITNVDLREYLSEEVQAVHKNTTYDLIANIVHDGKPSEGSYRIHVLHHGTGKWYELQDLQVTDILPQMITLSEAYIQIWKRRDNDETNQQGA
Procedure, shortened: as §1

USP4 = target: T4, USP4 (UniProt Q13107)
T4 sequence (whole entry): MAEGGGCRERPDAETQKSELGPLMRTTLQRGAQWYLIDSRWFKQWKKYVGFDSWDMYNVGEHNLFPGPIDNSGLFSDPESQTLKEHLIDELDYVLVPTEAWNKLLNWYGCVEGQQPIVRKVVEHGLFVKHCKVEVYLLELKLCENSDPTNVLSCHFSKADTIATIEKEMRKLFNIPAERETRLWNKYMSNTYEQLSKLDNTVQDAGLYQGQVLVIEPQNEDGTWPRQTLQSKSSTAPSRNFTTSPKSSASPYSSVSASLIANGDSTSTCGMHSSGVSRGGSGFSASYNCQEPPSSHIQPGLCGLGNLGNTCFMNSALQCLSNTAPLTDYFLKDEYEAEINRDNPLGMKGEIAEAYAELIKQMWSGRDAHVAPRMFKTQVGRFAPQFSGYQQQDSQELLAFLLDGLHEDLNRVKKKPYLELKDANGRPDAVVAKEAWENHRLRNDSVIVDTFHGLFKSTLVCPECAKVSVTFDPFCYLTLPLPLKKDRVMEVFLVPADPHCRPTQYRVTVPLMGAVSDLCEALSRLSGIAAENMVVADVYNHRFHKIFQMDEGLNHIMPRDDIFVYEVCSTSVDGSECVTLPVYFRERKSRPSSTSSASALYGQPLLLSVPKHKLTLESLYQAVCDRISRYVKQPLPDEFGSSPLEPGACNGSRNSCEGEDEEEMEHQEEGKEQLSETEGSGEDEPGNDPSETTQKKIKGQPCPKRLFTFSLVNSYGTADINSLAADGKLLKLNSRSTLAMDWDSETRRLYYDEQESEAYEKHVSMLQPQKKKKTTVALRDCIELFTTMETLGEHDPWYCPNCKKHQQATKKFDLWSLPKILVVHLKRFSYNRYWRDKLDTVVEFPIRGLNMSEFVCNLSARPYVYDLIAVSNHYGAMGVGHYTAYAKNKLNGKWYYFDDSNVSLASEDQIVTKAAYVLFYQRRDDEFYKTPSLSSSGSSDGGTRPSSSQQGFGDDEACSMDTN
Procedure, shortened: as §1

Measured: log2 ratio of Biotin-Ahx-Ub-VS probe labelling

Cl.O=C(CCl)N1CCCC(c2ncc[nH]2)C1 (stereo not given)
inactive: USP34 0.00166 | USP36 0.0764 | USP38 -0.0133 | USP39 0.00979 | USP4 0.124
